Experimental findings from PubChem BioAssay AID2825 (Sanford-Burnham Center for Chemical Genomics, 2010) are described below.

Hit rate of the full screen: of about 330,000 compounds, about 1,300 (0.39%) were called active. For the sample, actives were picked, then their nearest neighbours and some compounds at random. Values without a mark were called inactive.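 Rule for the calls: active = inhibition of 50% or more; inactive = inhibition below 50%.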

For orientation: inhibition means the change of the read-out against control, counted positive when it falls.

The test can be described thus: blockers of yeast NLRP3/ASC/caspase-1 reporter – luminescence, uHTS, primary screen (AID 2825).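 Note: plate controls were induced DMSO wells for no effect and uninduced yeast grown without galactose for full effect.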 The settings on record: Yeast reconstituted NLRP3/ASC/caspase-1, beta-gal luminescence, 24 h; at 10 µM; active compounds read high.
On to `Oc1ccc(/C=N/Nc2ccc(C(F)(F)F)cn2)cc1O`, for which the inhibition was 11.3%.
For `Cc1ccc(-c2nn(C(C)(C)C)c3ncnc(N)c23)cc1`, the inhibition was 90.7% (active).
In the case of `CCOc1ccc(C2/C(=C(/O)c3ccc4c(c3)CC(C)O4)C(=O)C(=O)N2CCCn2ccnc2)cc1` (stereo not given), the inhibition was 15.6%.
Under `CC(NC(=O)COC(=O)CCC(=O)c1ccc(Cl)cc1)c1ccccc1` (stereo not given) stands 6.94%; under `Cc1cc(C(=O)Nc2nnc(C3CC3)s2)c(C)s1`, 47.8%; under `O=[N+]([O-])/C=C/c1ccc2c(ccn2Cc2ccccc2)c1`, 92.3% (active).
As for `CCc1ccc(NC(=O)NC(C)c2ccc3c(c2)OCO3)cc1` (stereo not given), the inhibition was 24.3%.
Under `O=C(c1ccc(S(=O)(=O)N2CCCC2)cc1)N1CCN(c2ccccc2F)CC1` stands 11.6%; under `Oc1ccc(Br)cc1/C=N/Nc1ccccn1`, 51.7% (active); under `O=C(CCC(=O)OCc1ccc(Cl)cc1)Nc1ccccc1`, 21%.
In the case of `COc1cnn(-c2ccc([N+](=O)[O-])cc2)c(=O)c1Cl`, the inhibition was -39.9%.
Regarding `CC1CCN(S(=O)(=O)c2ccc3[nH]c(=O)ccc3c2)CC1`, the inhibition is 18.1%.
Turning to `CCCN(CC1CC1)C(=S)NC(=O)c1ccccc1Br`, the inhibition is 50.5% (active).
As to `COc1cc(N2C(=O)CSC2=S)cc(OC)c1OC`, the inhibition was 58.3% (active).
With `O=C(NCc1ccc2c(c1)OCO2)c1c(O)nc2sccn2c1=O`, the inhibition is 56% (active).
On to `CC(C(=O)N=Nc1c(O)n(C)c2ccc(Br)cc12)n1cnc2ccccc2c1=O` (stereo not given), for which the inhibition was 7.45%.
In the case of `CCCC(=O)N=c1sc2cccc(F)c2n1C`, the inhibition is 35.5%.
As to `CCCn1c(=O)c(C(=O)Nc2cc(C)ccn2)c(O)c2ccccc21`, the inhibition was 18.1%.
With `CCOP(=O)(OCC)C(Nc1cccc(C)c1)c1ccc(F)cc1` (stereo not given), the inhibition is 3.8%.
For `Cc1ccnc(-n2sc3ccccc3c2=O)n1`, the inhibition is 6.74%.
Consider `O=C(COc1cccc(F)c1)Oc1ccc(C(=O)c2ccccc2)cc1`, for which the inhibition is -40.2%.
With `Cn1c(COc2ccc(Cl)cc2)nc2ccccc2c1=O`, the inhibition is 35.3%.
For `CC(C)n1c(COc2ccccc2)nc2ccccc21`, the inhibition was 57.2% (active).
As for `CCOc1cc(/C=N/NC(=O)OC)ccc1OCCSc1ccc(Cl)cc1`, the inhibition is 33.5%.
In the case of `Cc1c(C(=O)Nc2ccccn2)oc2ccc(Br)cc12`, the inhibition was 28.4%.
With `O=[N+]([O-])c1cccc(/C=N/Nc2ncc(Br)cn2)c1`, the inhibition is 68.1% (active).
Regarding `CC(=O)c1c(C)[nH]c(C(=O)COc2ccc3c(C)cc(=O)oc3c2)c1C`, the inhibition was 17.5%.
In the case of `O=C(c1[nH]ncc1-c1ccc(Cl)cc1)C1CO1` (stereo not given) it was 2.92%; in that of `Cc1cc(=O)oc2cc(NC(=O)C(C)Oc3ccccc3)ccc12` (stereo not given), 10.8%.
With `C/C(=N/OC(=O)c1ccc(Br)cc1)c1ccc(C)cc1`, the inhibition is 25.5%.
Under `Cc1cccc(NC(=O)c2ccc([N+](=O)[O-])o2)c1` stands -4.88%.
As to `CCn1nc(C)c(NC(=O)/C=C/c2ccc(OC)c(COc3ccc(Br)cc3)c2)c1C`, the inhibition is 7.05%.
Under `COc1ccc(NC(=O)COC(=O)c2ccncc2)c(OC)c1` stands 18.3%.
Consider `O=C(CSc1ccc(-c2ccccn2)nn1)Nc1ccccc1`, for which the inhibition was 25.6%.
Consider `Cc1ccc(NS(=O)(=O)c2cccs2)cc1S(=O)(=O)N1CCCCCC1`, for which the inhibition was 8.88%.
On to `Cn1c2ccccc2c2c(C(=O)N3CCN(c4ccc(F)cc4)CC3)cn(C3CCCC3)c(=O)c21`, for which the inhibition is 15.6%.
For the compound `O=c1[nH]c(CCl)nc2cc(-c3ccc(Cl)cc3)sc12`, the inhibition is 2.25%.
Regarding `CCNC(=O)c1cccc(NC(=O)C2CC(=O)N(CCc3ccccc3)C2)c1` (stereo not given), the inhibition was 0.384%.
`CCCCCCC12CCC(C(=O)O)(CC1)CC2`: the inhibition was 54.3% (active).
`O=C(Cc1ccc(S(=O)(=O)N2CCCC2)s1)NC1CCCCCC1`: the inhibition was 7.38%.
On to `COC(=O)CN1C(=O)[C@H]2[C@@H](/C=C/c3ccccc3)N3C(=O)CN(CC4CC4)C(=O)[C@@]3(Cc3ccccc3)[C@H]2C1=O`, for which the inhibition was 1.91%.
For the compound `C=CCn1c(=O)c(C(=O)Nc2ncccc2O)c(O)c2ccccc21`, the inhibition was 22.7%.
With `Cc1ccccc1C(=O)NC(=S)NC1CC1`, the inhibition is -9.47%.
In the case of `Cn1c(=O)c(C(=O)Nc2ncccn2)c(O)c2ccccc21` it was 50.1% (active); in that of `CCCNc1ncnc2sc(C)c(C)c12`, 55.9% (active); in that of `COc1ccccc1C(=O)COC(=O)CSCC(=O)Nc1cc(C)on1`, 15.5%.
On to `O=C(/C=C/c1ccc(OCc2c(F)cccc2Cl)cc1)N1CCOCC1`, for which the inhibition is 28.2%.
In the case of `Cc1cc(O)c(C(=O)/C=C/c2c(F)c(F)c(F)c(F)c2F)c(=O)o1`, the inhibition was 12.5%.
As to `COc1ccc2[nH]c(C(=O)Nc3ccccc3Cl)cc2c1`, the inhibition was -3.34%.
As for `Cc1nc2ccccc2nc1N/N=C/c1ccc(O)cc1O`, the inhibition is 2.73%.
In the case of `COc1ccc(CCNS(=O)(=O)c2ccc(Cl)s2)cc1OC`, the inhibition is 11%.
Regarding `O=C(Nc1cc(S(=O)(=O)N2CCCCC2)ccc1Cl)C1COc2ccccc2O1` (stereo not given), the inhibition was 4.78%.
With `Cc1sc2c(c1C)c(=O)n(-c1ccccc1)c1nncn21`, the inhibition was 2.84%.
As to `CC(C)C[C@H](NC(=O)NCCc1ccc(Cl)cc1)C(=O)O`, the inhibition was 2.68%.
`CSc1ccc(CN(C)CC(=O)NCc2ccc(F)cc2)cc1`: the inhibition was 30.5%.
Under `Cc1ccc(O)c(NC(=O)c2cc(-c3ccco3)on2)c1` stands 56.4% (active).
On to `CCCc1nc2c(c(=O)c3ccccc3n2C)c(=O)n1C1CCCCCC1`, for which the inhibition was 64.7% (active).
For `O=C(CSc1ccc([N+](=O)[O-])cn1)Nc1ccc(N2CCOCC2)cc1`, the inhibition is -5.97%.
Consider `O=C(Nc1ccccc1Cl)/C(Cl)=C(\Cl)S(=O)c1ccccc1` (stereo not given), for which the inhibition is 67.4% (active).
As to `CC(C)n1c(-c2cccs2)nc2ccccc21`, the inhibition is 19%.
As to `Cc1cccc(C)c1NC(=O)CCS(=O)(=O)c1cccc2nsnc12`, the inhibition is -0.246%.
On to `Cc1nn(CCOc2ccccc2)c(=O)n1-c1ccccc1F`, for which the inhibition was -0.993%.
On to `O=C(Nc1ccccc1)c1cc2ccccc2[nH]1`, for which the inhibition is 58.5% (active).
On to `FC(F)(F)c1cccc(NC(=S)Nc2cccc(Cl)c2)c1`, for which the inhibition is 2.63%.
As for `O=C(NNC(=O)c1ccco1)Nc1ccccc1`, the inhibition is 8.53%.
As for `COc1ccc(Cc2nnc(N/N=C/c3ccccc3O)[nH]c2=O)cc1OC`, the inhibition is 9.67%.
For `CCc1noc(C)c1C(=O)Nc1nc2ccc(OC)cc2s1`, the inhibition is 70.8% (active).
Take `Fc1ccc2cnc(-c3ccccc3)cc2c1`: the inhibition is 34.3%.
In the case of `O=C(c1ccccc1)c1cc(-c2ccccn2)c(N2CCOCC2)s1` it was -6.23%.
Take `COc1ccc(S(=O)(=O)NCc2cccnc2)cc1NC(=O)c1ccc(C)cc1`: the inhibition is 9.95%.
As for `O=C1CC(c2ccccc2)CC(O)=C1C=NCCN1CCOCC1` (stereo not given), the inhibition is 29.8%.
Consider `CCc1cccc(OC2OC(CO)C(O)C(O)C2NC(C)=O)c1` (stereo not given), for which the inhibition is -4.24%.
Under `Cc1cc(NC(=O)CN2C(=O)NC(C)(CCc3ccccc3)C2=O)no1` (stereo not given) stands -3.27%.
With `Cc1c(C(=O)OCC(=O)N2CCCC2=O)oc2ccccc12`, the inhibition was 28.6%.
In the case of `CC(C)(C)NC(=O)CN(C(=O)c1ccc(Cl)nc1)c1cccc2ccccc12` it was 13.4%; in that of `CSc1ncnc2sc(C)c(C)c12`, 11.2%; in that of `CC(NCc1nc2ccccc2n1C)C12CC3CC(CC(C3)C1)C2` (stereo not given), 30%.
Take `N#Cc1nc(Cc2ccccc2)oc1NCCc1ccccc1`: the inhibition was 53.8% (active).
For `CC(=O)NC(CC(=O)Nc1ccc(S(=O)(=O)N2CCOCC2)cc1)c1ccccc1` (stereo not given), the inhibition is 8.22%.
In the case of `O=C(CN1C(=O)C2C3C=CC(C3)C2C1=O)Nc1nc(-c2ccccn2)cs1` (stereo not given) it was 2.29%; in that of `O=C(Oc1c(-c2ccco2)oc2ccccc2c1=O)c1cccnc1`, 54.3% (active).
Regarding `CN1CCN(c2ccc(S(=O)(=O)N3CCOCC3)cc2NC(=O)CCc2ccccc2)CC1`, the inhibition was 12.1%.
Regarding `COc1ccc(NS(=O)(=O)c2cc3c(cc2C)N(C(C)=O)CCO3)cc1`, the inhibition is 25.6%.
On to `O=C(COc1coc(CN2CCN(c3ccccc3)CC2)cc1=O)Nc1ccccc1F`, for which the inhibition is 11.8%.
On to `Cc1cc(C)nc(NC(=O)Nc2ccccc2C(F)(F)F)n1`, for which the inhibition was 54.9% (active).
On to `O=C1CSC(=S)N1c1ccc(O)cc1`, for which the inhibition is 81.7% (active).
For the compound `CC(C)c1ccc(N2CC(C(=O)Nc3nccs3)CC2=O)cc1` (stereo not given), the inhibition is 9.7%.
`COC(=O)CCNC(=O)c1ccc2[nH]c(C)c(C)c2c1`: the inhibition was -4.49%.
Regarding `Cc1onc(-c2c(Cl)cccc2Cl)c1C(=O)c1c[nH]c(C(=O)NC2CC2)c1`, the inhibition was 12.6%.
Consider `CCOC(=O)C1CCN(Cc2c(C(=O)N3CCOCC3)nc3c(C)cccn23)CC1`, for which the inhibition was 9.59%.
With `N#Cc1ccc(OCc2nnc(-c3ccc([N+](=O)[O-])cc3)o2)cc1`, the inhibition was 20.8%.
Under `O=C(COc1ccccc1F)Nc1nc(-c2ccccn2)cs1` stands 52.9% (active); under `CC(NC(=O)c1ccco1)C(=O)Nc1nc(-c2ccccn2)cs1` (stereo not given), 6.56%.
Consider `O=C(NCc1ccc2c(c1)OCO2)c1sccc1Br`, for which the inhibition was 40.9%.
Turning to `O=C(/C=C/c1ccco1)Nc1ccc(Oc2ccccc2)cc1`, the inhibition was 22.4%.
In the case of `Cc1ccnc(Nc2nc3ccccc3s2)n1`, the inhibition was 53.7% (active).
Turning to `CC(CCc1ccc(O)cc1)NCc1ccc(Cl)cc1Cl` (stereo not given), the inhibition is 21.7%.
For the compound `N#CC1(NC(=O)COC(=O)Cc2n[nH]c(=O)c3ccccc23)CCCCC1`, the inhibition was 17.9%.
In the case of `O=C(COc1ccc(Br)cc1F)NC1CCN(Cc2ccccc2)CC1`, the inhibition is 23%.
As to `Cc1cc(C(=O)OCC(=O)Nc2nccs2)c2ccccc2n1`, the inhibition was 10.4%.
